# Experimental data: the supplement of paper PMC10338343
# ± gives the standard deviation. Over roughly 8,200 sequences, “pre-steady-state target cleavage rate” has its median near 0.024; the highest 2% begin near 1.3. What follows is part of a selection rich in the highest values, with near analogues and random picks from the rest.
# System: MIWI (PIWIL1) piRISC loaded with L1MC piRNA (30 nt)
# Experiment: pre-steady-state target cleavage rate (min^-1); MIWI and MILI are mouse PIWI proteins and EfPiwi is from a freshwater sponge; tags in brackets are library labels; higher = faster piRNA-guided slicing of the target
# Conditions: guide: L1MC piRNA 5'p-UAACUAAAUACUAUGCAAGCUGUAGGUCCU
# Procedure: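 Cleave-'n-Seq: a library of target RNAs (target site embedded in constant flanks, ACAGCATTCCGCGTTAGTGATATCCG... 5' flank; DNA-blocked outside the site) at 0.1 nM was incubated with 1 nM active mouse MILI or MIWI piRISC (synthetic 5'-monophosphorylated piRNA guide) with or without 500 nM mouse GTSF1 at 33 °C for 1 min to 16 h. Uncleaved targets were sequenced and normalised to non-target controls, and the pooled three trials were fitted to a burst-and-steady-state model to give the pre-steady-state cleavage rate (min^-1; k3 is constrained to at most 1e-4). Sequence is the target site only; target names encode pairing extent (gX:gY) and contiguous / 1-mismatch / 2-mismatch / bulge geometry. Fits with R² ≤ 0 are excluded.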
# [1] = auxiliary factor: 500 nM mouse GTSF1
# [2] = auxiliary factor: none (no GTSF1)
Sequence,pre-steady-state target cleavage rate [1],pre-steady-state target cleavage rate [2]
AGGACCUAUCAGCUUGCAUAGUAUUUAGUUA,1.25 ± 0.055,0.0769 ± 0.013
UGGAGCAACAGCUUGCAUAGUAUUUAGUUA,1.39 ± 0.044,0.0851 ± 0.016
UCCUGGUACAGCUAGCAUAGUAUUAAGUUA,0.378 ± 0.051,0.00772 ± 0.0027
UCCUGCUACACCUUGCAUAGUAUUUACAAA,0.245 ± 0.056,–
UCCACCUACAGGUUGCAAAGUAUUUAGUUA,1 ± 0.04,0.0166 ± 0.0038
UCGACCUAGAGCUUGCAUAGUAUUUAGAAA,0.441 ± 0.048,0.00689 ± 0.0021
UCCUGGAUGUGCUUGCAUUGUUUUUAGUUA,0.0048 ± 0.0031,–
UCGACCUACAGCUUGCAUAGUAUUUAGUUU [g2:g28:cont:t1U],1.75 ± 0.067,0.158 ± 0.033
UCGACCUACAGCUAGGAUAGUAUUUAGUUA,1.29 ± 0.064,0.00874 ± 0.0021
UCCUCCAUCAGCUUGCAUAGUAUUUAGUUA,0.739 ± 0.027,0.0679 ± 0.013
UCCUCCUACAGCUUGCAUACUAUUUACUUA,0.197 ± 0.023,0.018 ± 0.0033
UCCUCCUACAGCUUGCAUUGUAUUUAGUUA,0.952 ± 0.034,0.0245 ± 0.0055
UCGACCUACAGCUUGUCAUAGUAUUUAGUUA,0.742 ± 0.083,0.00458 ± 0.0029
UCCUGGAUGUGCUUGCAUAGUAUUUAUGUUA,0.202 ± 0.026,0.0215 ± 0.0052
UGGACCUACAGUUGCAUAGUAUUUAGUUA,1.06 ± 0.094,0.00944 ± 0.0032
AGCUGCUACAGCUUGCAUAGUAUUUAGUAA,0.977 ± 0.11,0.0202 ± 0.0038
UCCUGGUACACGUUGCAUAGUAUUUUCAAA,0.0245 ± 0.013,–
UCGACCUACAGCAUGCAUAGUAUUUAGUUA,1.48 ± 0.049,0.0548 ± 0.013
UCGACCUACAGCUUGCAUUGUAUUUACUUA,0.49 ± 0.028,0.0226 ± 0.0052
UCCUGGAUGUCCUUGCAGAGUAUUUAGUUA,–,0.00314 ± 0.002

Sequence,pre-steady-state target cleavage rate [1],pre-steady-state target cleavage rate [2]
UGGACCUACAGCUUGCAUAGUUAAUAGUAA,0.0448 ± 0.01,–
UCGACCUACAGCUUGCAUAGUAUUUAGUCA,0.947 ± 0.041,0.0656 ± 0.013
UCCUGGUUGUGCUUGCAUAGUAUUUAGUAA,0.2 ± 0.022,0.0175 ± 0.0053
UGGACCUACAUCUUGCAUAGUAUUUAGUUA,1.38 ± 0.043,0.0737 ± 0.012
UCCUCCUGCAGCUUGCAUAGUAUUUAGUUA,1.1 ± 0.053,0.0513 ± 0.0088
UGGACGUACAGCUUGGAUAGUAUUUAGUUA,1.4 ± 0.054,0.0597 ± 0.01
UCGUGGUACAGCUUGCAUAGUAUUUAGUUA,1.23 ± 0.038,0.0818 ± 0.014
AGGACCUACAGCUUGCUUAGUAUAUAGUUA,0.762 ± 0.071,0.0291 ± 0.0082
AGGACCUACAGGAUGCAUAGUAUUUAGUUA,1.06 ± 0.092,0.023 ± 0.0047
UCCUCCUACAGCUUGGAUAGUAUUUAGUAA,0.707 ± 0.045,0.0186 ± 0.0033
UCGACCUACAGCUUGCAUAGUAUUUAGCUUA,0.375 ± 0.05,0.0283 ± 0.0087
UCCUGGUACACCUUGCAUAGUAUUUUGUUA,0.436 ± 0.1,0.00901 ± 0.0027
UCCUCCUACCGCUUGCAUAGUAUUUAGUUA,1.34 ± 0.062,0.0565 ± 0.0099
UCGACCUACAGGUUGCAUACUAUUUAGUUA,0.273 ± 0.018,0.0207 ± 0.004
AGGACCUACAUGCUUGCAUAGUAUUUAGUUA,0.767 ± 0.056,0.0684 ± 0.013
AGAGACCUACAGCUUGCAUAGUAUUUAGUUA,1.46 ± 0.067,0.091 ± 0.017
AGGACCUACACCUUGCAUAGUAUUUAGUAA,0.838 ± 0.068,0.0538 ± 0.0089
UGCACCUACAGCUUGCAUAGUAUUUUGUUA,0.852 ± 0.083,0.0692 ± 0.015
AGGACCAACAGCAUGCAUAGUAUUUAGUUA,1.39 ± 0.048,0.0703 ± 0.016
UGGACCUAAGCUUGCAUAGUAUUUAGUUA,1.27 ± 0.083,0.0446 ± 0.012

Sequence,pre-steady-state target cleavage rate [1],pre-steady-state target cleavage rate [2]
UGGACCUACAGCUUGCAUAGUAUUUAGUUUA,1.56 ± 0.086,0.075 ± 0.014
UGGACCUACACGCUUGCAUAGUAUUUAGUUA,1.06 ± 0.06,0.0641 ± 0.013
UCCUCCUACAGCUUGCAUAGUAUUGUAGUUA,0.282 ± 0.054,0.00959 ± 0.0038
UGGACCUACAGCUUGUCAUAGUAUUUAGUUA,0.706 ± 0.1,0.00373 ± 0.0033
UCCUGGAUGUGCGUUGCAUAGUAUUUAGUUA,0.28 ± 0.032,0.00987 ± 0.0029
AGGACCUCACAGCUUGCAUAGUAUUUAGUUA,1.28 ± 0.064,0.102 ± 0.017
UCGUGGUACAGCUUGCAUAGUAUUUAGAAA,0.305 ± 0.029,0.00755 ± 0.0023
UCGUCGUACAGCUUGCAUAGUAUUUAGUUA,1.31 ± 0.067,0.0685 ± 0.012
UGGACCUAUCAGCUUGCAUAGUAUUUAGUUA,1.48 ± 0.086,0.074 ± 0.016
UCCACUCUACAGCUUGCAUAGUAUUUAGUUA,0.884 ± 0.029,0.0688 ± 0.012
UCCACCUACAGCUUGCAUUGUAUUUACAAA,0.112 ± 0.024,–
UGGACCUACACCUUGCAUAGUAUAUAGUUA,0.523 ± 0.041,0.0327 ± 0.007
UCCUGGAACAGCUUGCAUAGUAUUUGGUUA,0.781 ± 0.041,0.0538 ± 0.011
UCCUGGAUGUCGAACGUUUGUAUAUAGUUA,< 0.0001,–
UCCUCGUACAGCUUGCAUAGUUUUUAGUUA,0.478 ± 0.013,0.0475 ± 0.011
UCCUGGAUCAGCUUGCAUAGUAUUUAGUUG [g2:g22:cont:t1G],1.05 ± 0.12,0.0362 ± 0.0084
AGGACCUACAGCUUGCAUAGUAUAUUCAAA,0.419 ± 0.072,–
UCCUGCUACGCUUGCAUAGUAUUUAGUUA,1.12 ± 0.08,0.0532 ± 0.011
UGGACCAACAGCUUGCAUACUAUUUAGUUA,0.419 ± 0.017,0.0377 ± 0.0075
UCCACCUACAGCUUGCUUAGUAUUUAGUUA,1.16 ± 0.05,0.0305 ± 0.0053
